# Reference: PubChem BioAssay (Tox21)
# Values joined by “and” are separate entries in the source; they are usually repeats but may differ in a detail not shown here. Equal values may be shown once. Results filed as inconclusive are left out. Entries that show only a call come without a potency. Where a structure was tested more than once in an assay, its records may differ in their call. Active and inactive are the calls of the source. Unless noted, calls come from the whole dose curve; as a rule, active = well fitted curve in the direction sought with a large enough effect in the repeat runs; inconclusive = weak or mixed curves; inactive = no such curve, though single readings can be large; an effect the other way counts as inactive or inconclusive.
# Assays:
# [1] = qHTS assay to identify small molecule antagonists of the glucocorticoid receptor (GR) signaling pathway - cell viability counter screen (AID 720693); note: nearly all actives have a fitted effect of over 55% in size
# [2] = qHTS assay for identifying genotoxic compounds that show differential cytotoxicity against isogenic chicken DT40 cell lines with known DNA damage response pathways - wild type cell line (AID 743012); note: nearly all actives have a fitted effect of over 60% in size; note: potency is the fitted concentration of half-maximal effect
# Summary of the method: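 Endpoint: CellTiter-Glo luminescence, 30 min RT. Cells: wild type DT40, 300/well. Exposure: compounds in DMSO, 40 h, 37 C/5% CO2, after ~0.5 h pre-incubation.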
# [3] = qHTS assay for identifying genotoxic compounds that show differential cytotoxicity against isogenic chicken DT40 cell lines with known DNA damage response pathways - Rev3 mutant cell line (AID 743014); note: nearly all actives have a fitted effect of over 55% in size; note: potency is the fitted concentration of half-maximal effect
# [4] = qHTS assay for identifying genotoxic compounds that show differential cytotoxicity against isogenic chicken DT40 cell lines with known DNA damage response pathways - Rad54/Ku70 mutant cell line (AID 743015); note: nearly all actives have a fitted effect of over 60% in size; note: potency is the fitted concentration of half-maximal effect
# [5] = qHTS assay to identify small molecule antagonists of the androgen receptor (AR) signaling pathway - cell viability counter screen (AID 743033; note: nearly all actives have a fitted effect of over 45% in size)
# [6] = biological target: Androgen receptor (Homo sapiens) (UniProt P10275); experiment: qHTS assay to identify small molecule agonists of the androgen receptor (AR) signaling pathway (AID 743036; active = well fitted activation curve with a large enough effect in the signal ratio in the repeat runs, with a control signal flat, not every such curve was filed as active; the % refers to the signal ratio)
# Sequence of Androgen receptor (Homo sapiens) (P10275 whole entry, looked up): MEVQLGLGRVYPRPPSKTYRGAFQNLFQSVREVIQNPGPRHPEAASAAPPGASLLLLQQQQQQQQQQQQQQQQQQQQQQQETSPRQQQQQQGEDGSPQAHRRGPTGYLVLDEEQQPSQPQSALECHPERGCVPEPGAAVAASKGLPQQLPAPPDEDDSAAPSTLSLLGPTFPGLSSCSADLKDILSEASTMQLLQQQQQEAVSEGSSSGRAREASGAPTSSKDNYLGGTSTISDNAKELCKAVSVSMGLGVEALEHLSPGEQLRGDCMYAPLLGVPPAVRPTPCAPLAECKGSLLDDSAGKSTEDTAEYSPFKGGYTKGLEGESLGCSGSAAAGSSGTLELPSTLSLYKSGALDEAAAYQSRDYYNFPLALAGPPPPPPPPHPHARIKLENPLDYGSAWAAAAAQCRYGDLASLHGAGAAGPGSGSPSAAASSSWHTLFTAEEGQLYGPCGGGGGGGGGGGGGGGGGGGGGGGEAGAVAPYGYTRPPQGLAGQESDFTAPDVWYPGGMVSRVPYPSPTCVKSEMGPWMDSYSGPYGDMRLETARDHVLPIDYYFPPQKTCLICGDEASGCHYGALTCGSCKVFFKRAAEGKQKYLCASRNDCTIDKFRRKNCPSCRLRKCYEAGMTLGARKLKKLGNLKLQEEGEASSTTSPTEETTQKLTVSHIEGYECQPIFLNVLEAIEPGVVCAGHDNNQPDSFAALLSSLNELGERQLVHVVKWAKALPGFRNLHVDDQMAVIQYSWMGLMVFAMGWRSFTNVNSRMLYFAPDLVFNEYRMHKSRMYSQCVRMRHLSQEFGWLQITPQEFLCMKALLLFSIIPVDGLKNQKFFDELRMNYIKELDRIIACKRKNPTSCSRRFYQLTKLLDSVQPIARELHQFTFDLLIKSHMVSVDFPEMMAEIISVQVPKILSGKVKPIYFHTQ
# Summary of the method: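 HEK293 cells stably carrying a UAS-driven beta-lactamase reporter (GeneBLAzer AR-UAS-bla-GripTite) were plated at 2,000 cells/well, rested 4 h at 37C, then exposed to compounds in DMSO for 16 h. LiveBLAzer B/G FRET substrate was added for 2 h at room temperature; fluorescence read.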
# [7] = biological target: Androgen receptor (Homo sapiens) (UniProt P10275); experiment: qHTS assay to identify small molecule agonists of the androgen receptor (AR) signaling pathway using the MDA cell line (AID 743040; note: nearly all actives have a fitted effect of over 20% in size)
# Summary of the method: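 Cell-based luciferase reporter: MDA-kb2, MMTV promoter (AR + GR response elements). 16 h compound exposure at 37C; ONE-Glo, 30 min RT, luminescence.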
# [8] = qHTS assay to identify small molecule antagonists of the androgen receptor (AR) signaling pathway using the MDA cell line - cell viability counter screen (AID 743041; note: nearly all actives have a fitted effect of over 45% in size; note: potency is the fitted concentration of half-maximal effect)
# Summary of the method: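 In this qHTS counter assay, fluorescence intensity after CellTiter-Fluor addition indicated viability of MDA-kb2 AR-luc cells given compounds and R1881 for 16 h at 37C.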
# [9] = biological target: Androgen receptor (Homo sapiens) (UniProt P10275); experiment: qHTS assay to identify small molecule antagonists of the androgen receptor (AR) signaling pathway using the MDA cell line (AID 743042; note: nearly all actives have a fitted effect of over 55% in size)
# Summary of the method: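 MDA-kb2 cells (human breast carcinoma, stably carrying an MMTV-luciferase reporter responsive to AR and GR) were plated at 3,000 cells/well and preincubated 5 hr at 37C, then given compound plus R1881 agonist for 16 h. ONE-Glo luminescence was read.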
# [10] = qHTS assay to identify small molecule antagonists of the thyroid receptor (TR) signaling pathway - cell viability counter screen (AID 743064); note: nearly all actives have a fitted effect of over 50% in size; note: potency is the fitted concentration of half-maximal effect
# Summary of the method: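 GH3.TRE-Luc rat pituitary cells carrying a TRE-luciferase reporter were treated with compound plus 1 nM T3 (final) for 23.5 h at 37 °C. Viability was then read in the same wells by CellTiter-Fluor fluorescence after a further 30 min.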
# [11] = qHTS assay to identify small molecule antagonists of the thyroid receptor (TR) signaling pathway (AID 743065); note: nearly all actives have a fitted effect of over 55% in size; note: potency is the fitted concentration of half-maximal effect; for activity, negative = inhibition: series mostly up to about 70 µM
# Summary of the method: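 GH3.TRE-Luc rat pituitary cells carrying two TR response elements driving luciferase were plated for 4 h, given compound plus 1 nM T3 (final), and incubated 23.5 h at 37 C. ONE-Glo luminescence measured reporter inhibition; CellTiter-Fluor fluorescence tracked cytotoxicity.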
# [12] = tested on: thyroid hormone receptor (rat, GH3 cells); experiment: qHTS assay to identify small molecule agonists of the thyroid receptor (TR) signaling pathway (AID 743066; calls by dose curve)
# [13] = qHTS assay to identify small molecule antagonists of the estrogen receptor alpha (ER-alpha) signaling pathway - cell viability counter screen (AID 743074; calls by dose curve;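 note: HEK293 cells carrying ER-alpha-UAS-bla reporter stimulated with 17beta-estradiol; nearly all actives have a fitted effect of over 45% in size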)
# [14] = biological target: Estrogen receptor (Homo sapiens) (UniProt P03372); experiment: qHTS assay to identify small molecule agonists of the estrogen receptor alpha (ER-alpha) signaling pathway (AID 743075; calls by dose curve)
# Sequence of Estrogen receptor (Homo sapiens) (P03372 whole entry, looked up): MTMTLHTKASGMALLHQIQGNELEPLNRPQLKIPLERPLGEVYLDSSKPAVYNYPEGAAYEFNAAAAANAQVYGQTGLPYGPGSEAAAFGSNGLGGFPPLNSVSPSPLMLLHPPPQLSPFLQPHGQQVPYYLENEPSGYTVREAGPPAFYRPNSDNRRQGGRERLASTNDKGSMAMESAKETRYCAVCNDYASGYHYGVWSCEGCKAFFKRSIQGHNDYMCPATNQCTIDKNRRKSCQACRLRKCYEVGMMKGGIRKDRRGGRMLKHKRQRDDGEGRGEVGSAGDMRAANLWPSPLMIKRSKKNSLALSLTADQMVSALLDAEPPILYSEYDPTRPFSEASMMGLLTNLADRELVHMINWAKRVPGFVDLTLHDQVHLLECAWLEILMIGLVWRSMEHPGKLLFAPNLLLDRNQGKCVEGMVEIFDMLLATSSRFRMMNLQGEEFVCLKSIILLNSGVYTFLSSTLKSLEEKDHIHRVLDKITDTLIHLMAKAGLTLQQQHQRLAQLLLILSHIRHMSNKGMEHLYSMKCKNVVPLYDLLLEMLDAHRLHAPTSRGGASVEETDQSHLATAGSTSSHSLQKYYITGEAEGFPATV
# [15] = biological target: Estrogen receptor (Homo sapiens) (UniProt P03372); experiment: qHTS assay to identify small molecule agonists of the estrogen receptor alpha (ER-alpha) signaling pathway using the BG1 cell line (AID 743079); note: nearly all actives have a fitted effect of over 20% in size
# [16] = qHTS assay to identify small molecule antagonists of the estrogen receptor alpha (ER-alpha) signaling pathway using the BG1 cell line (AID 743080; calls by dose curve; note: series mostly up to about 70 µM; nearly all actives have a fitted effect of over 25% in size)
# Summary of the method: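 Antagonist mode: compounds in DMSO were pinned onto BG1-Luc-4E2 cells alongside 17beta-estradiol agonist, incubated 21.5 h, and ERE-driven luciferase measured with ONE-Glo. Cytotoxicity was multiplexed using CellTiter-Fluor fluorescence.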
# [17] = qHTS assay to identify small molecule antagonists of the estrogen receptor alpha (ER-alpha) signaling pathway using the BG1 cell line - cell viability counter screen (AID 743081);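 note: compound given together with 17beta-estradiol as the ER stimulus; nearly all actives have a fitted effect of over 45% in size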; note: potency is the fitted concentration of half-maximal effect; for activity change, negative = cytotoxicity: series mostly up to about 70 µM
# Aromatase (Homo sapiens) = Aromatase (Homo sapiens) (UniProt P11511); experiment: qHTS assay to identify aromatase inhibitors (AID 743083)
# Sequence of Aromatase (Homo sapiens) (P11511 whole entry, looked up): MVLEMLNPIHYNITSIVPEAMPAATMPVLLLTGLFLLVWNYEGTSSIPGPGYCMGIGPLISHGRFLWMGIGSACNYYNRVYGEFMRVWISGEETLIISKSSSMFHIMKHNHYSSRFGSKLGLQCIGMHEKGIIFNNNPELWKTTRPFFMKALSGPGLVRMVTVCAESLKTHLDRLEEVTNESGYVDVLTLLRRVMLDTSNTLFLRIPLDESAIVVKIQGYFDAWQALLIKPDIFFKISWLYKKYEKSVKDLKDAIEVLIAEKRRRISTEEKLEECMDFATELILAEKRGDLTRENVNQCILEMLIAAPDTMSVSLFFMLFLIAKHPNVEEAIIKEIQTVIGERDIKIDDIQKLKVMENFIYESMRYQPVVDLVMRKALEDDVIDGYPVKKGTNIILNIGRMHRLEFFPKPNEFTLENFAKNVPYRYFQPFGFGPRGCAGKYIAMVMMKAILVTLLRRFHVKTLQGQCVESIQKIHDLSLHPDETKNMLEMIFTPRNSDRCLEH
# [18] = biological target: Estrogen receptor (Homo sapiens) (UniProt P03372); experiment: qHTS assay to identify small molecule antagonists of the estrogen receptor alpha (ER-alpha) signaling pathway (AID 743069; active = well fitted curve in the direction sought with a large enough effect in the signal ratio in the repeat runs, not every such curve was filed as active; the % refers to the signal ratio)
# Summary of the method: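 A 17beta-estradiol challenge was applied right after compound transfer to ER-alpha-UAS-bla HEK293 cells previously kept in charcoal-stripped serum. Plates stood 18 hr at 37C and 5% CO2; fluorescence was read following 2 hr FRET substrate loading at room temperature.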
# [19] = biological target: Androgen receptor (Homo sapiens) (UniProt P10275); experiment: qHTS assay to identify small molecule antagonists of the androgen receptor (AR) signaling pathway (AID 743035; active = well fitted inhibition curve with a large enough effect in the signal ratio in the repeat runs, not every such curve was filed as active; the % refers to the signal ratio)
# Summary of the method: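 R1881 agonist challenge of a HEK293 UAS-beta-lactamase AR reporter line in the presence of compound (16 h, 37C); signal taken as FRET fluorescence after 2 h with LiveBLAzer B/G substrate at room temperature.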
structure (smiles),measurement,setting,value
NCCCN1CCOCC1,Potency,[1],inactive
same,Potency,[2],inactive
same,Potency,[3],inactive
same,Potency,[4],inactive
same,Potency,[5],inactive
same,Potency,[6],inactive
same,Potency,[7],inactive
same,Potency,[8],30.6 µM (active)
same,Potency,[9],inactive
same,Potency,[10],inactive
same,Potency,[11],inactive
same,Potency,[12],inactive
same,Potency,[13],inactive
same,Potency,[14],inactive
same,Potency,[15],inactive
same,Potency,[16],inactive
same,Potency,[17],inactive
same,Potency,Aromatase (Homo sapiens),inactive
NCC(=O)O,Potency,[1],inactive
same,Potency,[2],inactive
same,Potency,[3],inactive
same,Potency,[4],inactive
same,Potency,[5],inactive
same,Potency,[8],inactive
same,Potency,[10],inactive
same,Potency,[11],inactive
same,Potency,[12],inactive
same,Potency,[18],inactive
same,Potency,[14],inactive
same,Potency,[15],inactive
same,Potency,[16],inactive
same,Potency,[17],inactive
same,Potency,Aromatase (Homo sapiens),inactive
CN(C)c1ccc(CCO)cc1,Potency,[1],inactive
same,Potency,[2],inactive
same,Potency,[3],inactive
same,Potency,[4],inactive
same,Potency,[5],inactive
same,Potency,[8],inactive
same,Potency,[10],inactive
same,Potency,[11],inactive
same,Potency,[12],inactive
same,Potency,[13],inactive
same,Potency,[14],inactive
same,Potency,[15],inactive
same,Potency,[16],inactive
same,Potency,[17],inactive
same,Potency,Aromatase (Homo sapiens),inactive
CN(C)CCN(Cc1ccccc1)c1ccccn1,Potency,[1],inactive
same,Potency,[2],inactive
same,Potency,[3],inactive
same,Potency,[4],inactive
same,Potency,[5],inactive
same,Potency,[8],inactive
same,Potency,[10],inactive
same,Potency,[11],inactive
same,Potency,[12],inactive
same,Potency,[18],inactive
same,Potency,[13],inactive
same,Potency,[14],inactive
same,Potency,[15],inactive
same,Potency,[16],inactive
same,Potency,[17],inactive
same,Potency,Aromatase (Homo sapiens),inactive
CCOC(=O)c1cccnc1,Potency,[1],inactive
same,Potency,[2],inactive
same,Potency,[3],inactive
same,Potency,[4],inactive
same,Potency,[5],inactive
same,Potency,[8],inactive
same,Potency,[10],inactive
same,Potency,[11],inactive
same,Potency,[12],inactive
same,Potency,[18],inactive
same,Potency,[13],inactive
same,Potency,[14],inactive
same,Potency,[15],inactive
same,Potency,[16],inactive
same,Potency,[17],inactive
same,Potency,Aromatase (Homo sapiens),inactive
CC1CCC(=O)C1=O (stereo unspecified),Potency,[1],inactive
same,Potency,[2],inactive
same,Potency,[3],inactive
same,Potency,[4],inactive
same,Potency,[5],inactive
same,Potency,[8],inactive
same,Potency,[10],inactive
same,Potency,[11],inactive
same,Potency,[12],inactive
same,Potency,[13],inactive
same,Potency,[14],inactive
same,Potency,[15],inactive
same,Potency,[16],inactive
same,Potency,[17],inactive
same,Potency,Aromatase (Homo sapiens),inactive
O=CC1CC=CCC1 (stereo unspecified),Potency,[1],inactive
same,Potency,[2],inactive
same,Potency,[3],inactive
same,Potency,[4],inactive
same,Potency,[5],inactive
same,Potency,[19],inactive
same,Potency,[6],inactive
same,Potency,[7],inactive
same,Potency,[8],inactive
same,Potency,[9],inactive
same,Potency,[11],inactive
same,Potency,[12],inactive
same,Potency,[18],inactive
same,Potency,[13],inactive
same,Potency,[14],inactive
same,Potency,[15],inactive
same,Potency,[16],inactive
same,Potency,[17],inactive
same,Potency,Aromatase (Homo sapiens),inactive
O=C1CCC(=O)O1,Potency,[1],inactive
same,Potency,[2],inactive
same,Potency,[3],inactive
same,Potency,[4],inactive
same,Potency,[5],inactive
same,Potency,[8],inactive
same,Potency,[10],inactive
same,Potency,[11],inactive
same,Potency,[12],inactive
same,Potency,[18],inactive
same,Potency,[13],inactive
same,Potency,[14],inactive
same,Potency,[15],inactive
same,Potency,[16],inactive
same,Potency,[17],inactive
same,Potency,Aromatase (Homo sapiens),inactive
COc1ccc(C(=O)N2CCN(CC(=O)N3CCOCC3)CC2)cc1,Potency,[1],inactive
same,Potency,[2],inactive
same,Potency,[3],inactive
same,Potency,[4],inactive
same,Potency,[5],inactive
same,Potency,[8],inactive
same,Potency,[10],inactive
same,Potency,[11],inactive
same,Potency,[12],inactive
same,Potency,[18],inactive
same,Potency,[13],inactive
same,Potency,[14],inactive
same,Potency,[15],inactive
same,Potency,[16],inactive
same,Potency,[17],inactive
same,Potency,Aromatase (Homo sapiens),inactive
CCCCC/C=C\C/C=C\CCCCCCCC(=O)NC(C)c1ccccc1 (stereo unspecified),Potency,[1],inactive
same,Potency,[2],inactive
same,Potency,[3],inactive
same,Potency,[4],inactive
same,Potency,[5],inactive
same,Potency,[8],inactive
same,Potency,[10],inactive
same,Potency,[11],inactive
same,Potency,[12],inactive
same,Potency,[13],inactive
same,Potency,[14],inactive
same,Potency,[15],inactive
same,Potency,[16],inactive
same,Potency,[17],inactive
O=C(O)CNCC(=O)O,"viability change, negative = cytotoxic",[1],-8.93% [at 7.04 µM] (inactive)
same,"activity change, negative = cytotoxicity",[2],8.65% [at 8.52 µM] (inactive)
same,"activity, negative = cytotoxicity",[3],-2.98% [at 8.53 µM] (inactive)
same,"activity change, negative = cytotoxicity",[4],1.1% [at 8.55 µM] (inactive)
same,"activity change, negative = cytotoxicity",[5],1.48% [at 7.04 µM] (inactive)
same,"activity change, negative = inhibition",[19],0.788% [at 7.04 µM] (inactive)
same,activation,[6],-0.671% [at 6.9 µM] (inactive)
same,activity change,[7],"1.91% [at 8.47 µM, stronger effect = higher value] (inactive)"
same,"viability change, negative = cytotoxic",[8],-11.9% [at 8.47 µM] (inactive)
same,"activity change, negative = inhibition",[9],1.72% [at 8.47 µM] (inactive)
same,"activity change, negative = cytotoxic",[10],2.43% [at 8.44 µM] (inactive)
same,"activity, negative = inhibition",[11],-3.78% [at 8.44 µM] (inactive)
same,activation,[12],-1.57% [at 8.08 µM] (inactive)
same,"activity, negative = inhibition",[18],-6.23% [at 6.71 µM] (inactive)
same,"activity, negative = cytotoxicity",[13],-3.67% [at 6.72 µM] (inactive)
same,activation,[14],-4.82% [at 6.71 µM] (inactive)
same,activation,[15],2.44% [at 8.47 µM] (inactive)
same,"activity change, negative = inhibition",[16],0.887% [at 8.47 µM] (inactive)
same,"activity change, negative = cytotoxicity",[17],-9.74% [at 8.47 µM] (inactive)
same,"activity, negative = inhibition",Aromatase (Homo sapiens),14.5% [at 8.47 µM] (inactive)
OCCN1CCN(CCCN2c3ccccc3C=Cc3ccccc32)CC1,Potency,[1],inactive
same,Potency,[2],5.96 µM (active) and 13.3 µM (active)
same,Potency,[3],1.68 µM (active) and 15 µM (active)
same,Potency,[4],8.41 µM (active) and 26.6 µM (active)
same,Potency,[5],inactive
same,Potency,[8],inactive
same,Potency,[10],6.68 µM (active) and 7.5 µM (active)
same,Potency,[11],11.9 µM (active) and 26.6 µM (active)
same,Potency,[12],inactive
same,Potency,[13],inactive
same,Potency,[14],inactive
same,Potency,[15],inactive
same,Potency,[16],inactive
same,Potency,[17],10.6 µM (active) and inactive
same,Potency,Aromatase (Homo sapiens),inactive
CC(COCCO)OCCO (stereo unspecified),Potency,[1],inactive
same,Potency,[2],inactive
same,Potency,[3],inactive
same,Potency,[4],inactive
same,Potency,[5],inactive
same,Potency,[19],inactive
same,Potency,[6],inactive
same,Potency,[7],inactive
same,Potency,[8],inactive
same,Potency,[9],inactive
same,Potency,[10],inactive
same,Potency,[11],inactive
same,Potency,[12],inactive
same,Potency,[13],inactive
same,Potency,[17],inactive
same,Potency,Aromatase (Homo sapiens),inactive
